Assay results published in PubChem BioAssay (EPA / NIEHS).
Inconclusive results are not listed. Activity calls are given as the source filed them. Rule for the calls, unless noted: active = hit-call score of the fitted dose curve at least 0.9, where 1 is the maximum; inconclusive = response in the unintended direction; inactive = score below 0.9.

Tests used:
[1] = TOX21_p53_BLA_p2_viability: Viability Assessment in the Tox21 HCT-116 p53 Agonism Beta-lactamase Assay, Phase 2 (AID 2283591);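 note: actives lower the ATP signal meaning cytotoxicity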
Summary of the method: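 HCT116 p53-bla cells, 4000/well, dosed after 5 h plating (217-fold dilution of DMSO stocks) and incubated 16 h at 37C. Viability taken as cellular ATP by CellTiter-Glo luminescence after 30 min RT; signal loss marks cytotoxicity.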

[2] = biological target: Cellular tumor antigen p53 (Homo sapiens) (UniProt P04637); assay: TOX21_p53_BLA_p2_ratio: Tox21 HCT-116 p53 Agonism Beta-lactamase Assay, Ratio, Phase 2 (AID 2283592)
Summary of the method: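 An inducible beta-lactamase reporter in HCT116 cells signals p53 pathway activation. After 16 h chemical exposure at 37C, cells load CCF4-AM substrate for 2 h at room temperature; activity is the cleaved/uncleaved emission ratio relative to DMSO.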

[3] = biological target: Cellular tumor antigen p53 (Homo sapiens) (UniProt P04637); assay: TOX21_p53_BLA_p3_ratio: Tox21 HCT-116 p53 Agonism Beta-lactamase Assay, Ratio, Phase 3 (AID 2283596)
Summary of the method: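 HCT116 p53-bla cells (4000/well) given compound in DMSO (217-fold dilution) after 5 h, incubated 16 h at 37C. CCF4-AM substrate 2 h at room temperature; 460/530 nm emission ratio, gain fitted against DMSO.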

[4] = TOX21_p53_BLA_p4_viability: Viability Assessment in the Tox21 HCT-116 p53 Agonism Beta-lactamase Assay, Phase 4 (AID 2283597);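 note: hits lower the luminescence signal meaning cytotoxicity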
Summary of the method: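 Compound exposure of HCT116 cells lasts 16 h at 37C, 5% CO2, with DMSO stocks diluted 217-fold. Cellular ATP is then quantified by CellTiter-Glo luminescence after 30 min at room temperature.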

[5] = biological target: Cellular tumor antigen p53 (Homo sapiens) (UniProt P04637); assay: TOX21_p53_BLA_p5_ratio: Tox21 HCT-116 p53 Agonism Beta-lactamase Assay, Ratio, Phase 5 (AID 2283599)
Summary of the method: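 HCT-116 p53-bla cells (4000/well) plated 5 h, dosed with compound (217-fold DMSO dilution) for 16 h at 37 C; CCF4-AM substrate 2 h at room temperature. Activity is the 460/530 nm emission ratio (405 nm excitation), fitted in gain-of-signal direction versus DMSO.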

[6] = TOX21_p53_BLA_p5_viability: Viability Assessment in the Tox21 HCT-116 p53 Agonism Beta-lactamase Assay, Phase 5 (AID 2283600)
Summary of the method: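 Counter-readout for cytotoxicity: ATP-dependent luminescence from CellTiter-Glo, read in the beta-lactamase wells after 30 min at RT, following a 16 h compound exposure at 37C.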

[7] = biological target: Cellular tumor antigen p53 (Homo sapiens) (UniProt P04637); assay: TOX21_p53_BLA_p4_ratio: Tox21 HCT-116 p53 Agonism Beta-lactamase Assay, Ratio, Phase 4 (AID 2283601)
Summary of the method: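 HCT-116 p53 beta-lactamase reporter cells (4000/well) preincubated 5 h, then compound (217-fold dilution of DMSO stock) for 16 h at 37C. CCF4-AM substrate added 2 h at room temperature; 460/530 nm emission ratio fitted upward versus DMSO.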

[8] = CCTE_Shafer_MEA_dev_firing_rate_mean: CCTE's Neural Network Formation Assay for Mean Firing Rate, Shafer Lab (AID 2284031; active = hit-call score of the fitted dose curve at least 0.9, where 1 is the maximum; inactive = score below 0.9)
Summary of the method: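 Rat primary cortical neurons were seeded on multielectrode arrays and treated from plating through day 12, with redosing at each feed. Spontaneous spiking was recorded four times; mean firing rate AUC was fitted downward against DMSO.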

[9] = CCTE_Shafer_MEA_dev_per_burst_spike_percent: CCTE's Neural Network Formation Assay for Percent of Spikes in a Burst, Shafer Lab (AID 2284032; active = hit-call score of the fitted dose curve at least 0.9, where 1 is the maximum; inactive = score below 0.9)
Summary of the method: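 Rat primary cortical neurons on 16-electrode MEA wells, dosed from plating day 0 for 12 days with renewal on DIV 5 and 9; spikes-in-bursts percentage averaged over bursting electrodes, collapsed as AUC across days 5, 7, 9, 12; loss direction versus DMSO.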

[10] = CCTE_Shafer_MEA_dev_active_electrodes_number: CCTE's Neural Network Formation Assay for Number of Active Electrodes, Shafer Lab (AID 2284040)
Summary of the method: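 Primary rat cortical neurons on 16-electrode MEA wells, exposed from day 0 through day 12 with compound renewed at DIV 5 and 9 feeds. Active electrodes (mean firing ≥5 spikes/min) counted at DIV 5, 7, 9, 12; trapezoidal AUC across days, loss-of-signal versus DMSO.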

[11] = CCTE_Shafer_MEA_dev_burst_rate: CCTE's Neural Network Formation Assay for Burst Rate, Shafer Lab (AID 2284042; active = hit-call score of the fitted dose curve at least 0.9, where 1 is the maximum; inactive = score below 0.9)
Summary of the method: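 Rat primary cortical cultures on PEI/laminin MEA; compound from plating, re-dosed at DIV 5, 9 media change. Single-electrode bursts/recording length, well mean of active electrodes; AUC over DIV 5–12 recordings; loss-of-signal vs DMSO.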

[12] = CCTE_Shafer_MEA_dev_bursting_electrodes_number: CCTE's Neural Network Formation Assay for Number of Bursting Electrodes, Shafer Lab (AID 2284043)
Summary of the method: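 Primary rat cortical neurons plated on 16-electrode MEA wells, exposed from day 0 with compound renewed at DIV 5 and 9. Electrodes bursting ≥1 burst per 2 min counted on days 5, 7, 9 and 12; trapezoidal AUC across days, fitted for loss versus DMSO.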

[13] = CCTE_Shafer_MEA_dev_per_burst_interspike_interval: CCTE's Neural Network Formation Assay for Burst Interspike Interval, Shafer Lab (AID 2284044; active = hit-call score of the fitted dose curve at least 0.9, where 1 is the maximum; inactive = score below 0.9;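 note: mean spike spacing inside bursts as AUC over recordings on days 5 7 9 12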)
Summary of the method: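 Developmental network-formation MEA in primary rat cortical cultures with exposure spanning days 0–12. Within-burst ISI is averaged per well and integrated across recording days by area under the curve, with DMSO as negative control baseline.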

[14] = CCTE_Shafer_MEA_dev_burst_duration_mean: CCTE's Neural Network Formation Assay for Mean Burst Duration, Shafer Lab (AID 2284045; active = hit-call score of the fitted dose curve at least 0.9, where 1 is the maximum; inactive = score below 0.9)
Summary of the method: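 Primary rat cortical neurons on 48-well 16-electrode MEA plates, exposed from day 0 with renewal at DIV 5 and 9; spontaneous activity recorded on days 5, 7, 9, 12. Well-mean burst duration across bursting electrodes, collapsed as trapezoidal AUC; DMSO baseline.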

[15] = CCTE_Shafer_MEA_dev_interburst_interval_mean: CCTE's Neural Network Formation Assay for Mean Interburst Interval, Shafer Lab (AID 2284046; active = hit-call score of the fitted dose curve at least 0.9, where 1 is the maximum; inactive = score below 0.9;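 note: well-mean interburst interval of bursting electrodes as AUC over four recording days; curve fitted for decrease in interburst interval relative to DMSO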)
Summary of the method: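 Rat cortical neurons, 1.5 x 10^5 cells/well, 48-well MEA; compound from day 0 through DIV 12, media and treatment renewed DIV 5/9. Recordings DIV 5, 7, 9, 12; well-mean interburst interval → trapezoidal AUC, loss direction vs DMSO.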

[16] = CCTE_Shafer_MEA_dev_inter_network_spike_interval_mean: CCTE's Neural Network Formation Assay for Mean Inter-network Spike Interval, Shafer Lab (AID 2284047; active = hit-call score of the fitted dose curve at least 0.9, where 1 is the maximum; inactive = score below 0.9)
Summary of the method: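 Primary rat cortical neurons on PEI-coated 48-well MEAs (16 electrodes/well) were exposed from plating day 0 to DIV 12, with dosing renewed at DIV 5 and 9. Recordings at DIV 5, 7, 9, 12 were collapsed by trapezoidal AUC, loss-of-signal fit vs DMSO.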

[17] = CCTE_Shafer_MEA_dev_network_spike_number: CCTE's Neural Network Formation Assay for Number of Network Spikes, Shafer Lab (AID 2284048; active = hit-call score of the fitted dose curve at least 0.9, where 1 is the maximum; inactive = score below 0.9)
Summary of the method: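 Primary rat cortical neurons on PEI/laminin 48-well MEA plates, dosed from plating day 0 for 12 days, renewed at DIV 5 and 9. Network spike counts recorded DIV 5, 7, 9, 12, collapsed as trapezoidal AUC; DMSO baseline.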

[18] = CCTE_Shafer_MEA_dev_spike_duration_mean: CCTE's Neural Network Formation Assay for Mean Spike Duration, Shafer Lab (AID 2284051; active = hit-call score of the fitted dose curve at least 0.9, where 1 is the maximum; inactive = score below 0.9;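 note: mean network spike duration pooled as area under curve over DIV 5 to 12 recordings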)
Summary of the method: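 Rat cortical primary cultures, 48-well MEA (16 electrodes/well); compound from plating, renewed DIV 5, 9. Network spike duration (AxIS adaptive detector) recorded DIV 5/7/9/12, combined as trapezoidal AUC; loss direction vs DMSO.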

[19] = CCTE_Shafer_MEA_dev_network_spike_duration_std: CCTE's Neural Network Formation Assay for Standard Deviation of Network Spike Duration, Shafer Lab (AID 2284052; active = hit-call score of the fitted dose curve at least 0.9, where 1 is the maximum; inactive = score below 0.9;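 note: area under curve of spike duration SD across recording days 5 to 12; hits are decreases in network spike duration SD versus DMSO vehicle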)
Summary of the method: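 Rat cortical cultures, 1.5 x 10^5 cells/well, exposed continuously from plating to DIV 12 with media/compound renewal at DIV 5, 9. Spontaneous activity recorded DIV 5/7/9/12, AxIS adaptive spike detector; AUC across days; negative direction vs DMSO.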

[20] = CCTE_Shafer_MEA_dev_per_network_spike_spike_number_mean: CCTE's Neural Network Formation Assay for Mean Number of Spikes in a Network Spike, Shafer Lab (AID 2284053; active = hit-call score of the fitted dose curve at least 0.9, where 1 is the maximum; inactive = score below 0.9)
Summary of the method: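 Rat cortical primary cultures on 48-well MEA; compound from day 0, re-dosed with full media change DIV 5, 9. Recorded DIV 5, 7, 9, 12; spikes in 0.05 s window at network-spike peak ÷ total network spikes; AUC; loss vs DMSO.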

[21] = CCTE_Shafer_MEA_dev_per_network_spike_spike_percent: CCTE's Neural Network Formation Assay for Percent of Spikes in a Network Spike, Shafer Lab (AID 2284054; active = hit-call score of the fitted dose curve at least 0.9, where 1 is the maximum; inactive = score below 0.9)
Summary of the method: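 Rat primary cortical neurons were grown on 48-well MEA plates (16 electrodes/well), exposed from plating day 0 through day 12, with treatment renewed on DIV 5 and 9. Percent of spikes within 0.05 s network-spike peaks was measured, summarised as AUC across days 5, 7, 9, 12.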

[22] = CCTE_Shafer_MEA_dev_LDH: CCTE's Lactate Dehydrogenase Assay for Cytotoxicity in the Neural Network Formation Assay, Shafer Lab (AID 2284068);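 note: exposure for twelve days from plating with re-dosing on DIV 5 and 9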
Summary of the method: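 Rat cortical primary neurons, MEA culture; dosing day 0–12, full medium plus compound exchange DIV 5, 9. Read-out: LDH enzyme activity, spectrophotometric. DMSO = negative control/baseline; signal loss → cytotoxicity.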

[23] = CCTE_Shafer_MEA_dev_mutual_information_norm: CCTE's Neural Network Formation Assay for Mutual Information Normalization, Shafer Lab (AID 2284091; active = hit-call score of the fitted dose curve at least 0.9, where 1 is the maximum; inactive = score below 0.9)
Summary of the method: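 Primary rat cortical neurons on PEI-coated 48-well MEA plates, 1.5 x 10^5 cells/well, exposed from day 0 through day 12 with re-dosing at DIV 5 and 9. Mutual information between electrodes recorded days 5, 7, 9, 12; trapezoidal AUC, loss-of-signal fit versus DMSO.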

[24] = CCTE_Shafer_MEA_dev_correlation_coefficient_mean: CCTE's Neural Network Formation Assay for Mean Correlation Coefficient, Shafer Lab (AID 2284093; active = hit-call score of the fitted dose curve at least 0.9, where 1 is the maximum; inactive = score below 0.9)
Summary of the method: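 Rat cortical cultures, 1.5 x 10^5 cells/well, dosed from day 0 for 12 days. Spontaneous spikes recorded DIV 5/7/9/12; electrode-pair correlation coefficients averaged, AUC taken. Fit in loss direction vs DMSO.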

Measured: AC50

Cellular tumor antigen p53 (Homo sapiens), sequence (P04637 whole entry, looked up): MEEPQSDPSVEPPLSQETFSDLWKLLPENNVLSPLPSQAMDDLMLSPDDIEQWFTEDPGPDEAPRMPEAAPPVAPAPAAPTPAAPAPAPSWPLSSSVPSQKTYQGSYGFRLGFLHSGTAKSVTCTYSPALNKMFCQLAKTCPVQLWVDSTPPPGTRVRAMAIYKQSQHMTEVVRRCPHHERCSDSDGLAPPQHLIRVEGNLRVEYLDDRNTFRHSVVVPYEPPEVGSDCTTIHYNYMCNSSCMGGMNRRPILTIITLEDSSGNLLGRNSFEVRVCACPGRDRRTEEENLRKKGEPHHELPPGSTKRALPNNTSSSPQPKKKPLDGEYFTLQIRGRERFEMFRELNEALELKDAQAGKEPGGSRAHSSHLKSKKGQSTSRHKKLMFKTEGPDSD

Cc1cc(NS(=O)(=O)c2ccc(N)cc2)nc(C)n1
inactive: [1] | [2] | [3] | [4] | [5] | [6] | [7]

CNc1ccccc1
inactive: [1] | [2] | [3] | [4] | [5] | [6] | [7]

CCCCCN(CCCCC)C(=O)C(CCC(=O)O)NC(=O)c1ccc(Cl)c(Cl)c1 (stereo not given)
inactive: [1] | [2] | [3] | [4] | [5] | [6] | [7]

Cc1c(C(C)C)c(=O)n(-c2ccccc2)n1C
inactive: [1] | [2] | [3] | [4] | [6]

c1cc2ccc3ccc4ccc5cccc6c(c1)c2c3c4c56
inactive: [1] | [3] | [4] | [6] | [7] | [8] | [9] | [10] | [11] | [12] | [13] | [14] | [15] | [16] | [17] | [18] | [19] | [20] | [21] | [22] | [23] | [24]
active: [2] 1.94 µM | [5] 2.79 µM
